Common to all, as to test: PBM; 200 nM protein, PBS
Conditions in all cases: dsDNA, one strand shown

Experiment [1] has as its target T1, SIX6 (Homo sapiens, UniProt O95475 114-200, L167I).
T1 sequence: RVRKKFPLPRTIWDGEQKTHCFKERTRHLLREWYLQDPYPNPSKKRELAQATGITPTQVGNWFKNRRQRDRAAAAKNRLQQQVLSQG

For experiment [2], the target named is T2, SIX6 (Homo sapiens, UniProt O95475 114-200, L143V).
T2 sequence: T1 sequence with L30V, I54L

The target in experiment [3] is T3, SIX6 (Homo sapiens, UniProt O95475 114-200, H141N).
T3 sequence: T1 sequence with H28N, I54L

The target of experiment [4] is T4, SIX6 (Homo sapiens, UniProt O95475 114-200, T165P).
T4 sequence: T1 sequence with T52P, I54L

Experiment [5] has as its target T5, SIX6 (Homo sapiens, UniProt O95475 114-200, L167M).
T5 sequence: T1 sequence with I54M

Experiment [6] has as its target T6, SIX6 (Homo sapiens, UniProt O95475 114-200, L143M).
T6 sequence: T1 sequence with L30M, I54L

For experiment [7], the target named is T7, SIX6 (Homo sapiens, UniProt O95475 114-200, L143I).
T7 sequence: T1 sequence with L30I, I54L

Experiment [8] concerns the target T8, SIX6 (Homo sapiens, UniProt O95475 114-200, T165G).
T8 sequence: T1 sequence with T52G, I54L

Experiment [9] has as its target T9, SIX6 (Homo sapiens, UniProt O95475 114-200, T139Q).
T9 sequence: T1 sequence with T26Q, I54L

Experiment [10] deals with T10, SIX6 (Homo sapiens, UniProt O95475 114-200, T165A).
T10 sequence: T1 sequence with T52A, I54L

In experiment [11] the target is T11, SIX6 (Homo sapiens, UniProt O95475 114-200, L167V).
T11 sequence: T1 sequence with I54V

The target in experiment [12] is T12, SIX6 (Homo sapiens, UniProt O95475 114-200).
T12 sequence: T1 sequence with I54L

Experiment [13] addresses T13, SIX6 (Homo sapiens, UniProt O95475 114-200, T165I).
T13 sequence: T1 sequence with T52I, I54L

Where a chain is given by its changes, count along the chain named.

In the case of CGGGGACC, the binding signal with SIX6 [1] was 8.99 upbm affinity estimate (log intensity, higher = more binding, comparable within an allelic series); with SIX6 [2] it was 8.83 upbm affinity estimate (log intensity, higher = more binding, comparable within an allelic series); with SIX6 [3] it was 8.99 upbm affinity estimate (log intensity, higher = more binding, comparable within an allelic series); in the experiment with SIX6 [4], 8.96 upbm affinity estimate (log intensity, higher = more binding, comparable within an allelic series); in the experiment with SIX6 [5] it was 8.97 upbm affinity estimate (log intensity, higher = more binding, comparable within an allelic series); in the experiment with SIX6 [6], 8.88 upbm affinity estimate (log intensity, higher = more binding, comparable within an allelic series). Also, the binding signal was 8.86 upbm affinity estimate (log intensity, higher = more binding, comparable within an allelic series) with SIX6 [7]; 8.9 upbm affinity estimate (log intensity, higher = more binding, comparable within an allelic series) with SIX6 [8]; 8.95 upbm affinity estimate (log intensity, higher = more binding, comparable within an allelic series) with SIX6 [9]; 8.92 upbm affinity estimate (log intensity, higher = more binding, comparable within an allelic series) in the experiment with SIX6 [10]; 8.99 upbm affinity estimate (log intensity, higher = more binding, comparable within an allelic series) with SIX6 [11]; 8.89 upbm affinity estimate (log intensity, higher = more binding, comparable within an allelic series) in the experiment with SIX6 [12]. Moreover, in the experiment with SIX6 [13], the binding signal is 8.91 upbm affinity estimate (log intensity, higher = more binding, comparable within an allelic series).
With GGTGATAC, the binding signal in the experiment with SIX6 [1] is 11.3 upbm affinity estimate (log intensity, higher = more binding, comparable within an allelic series); with SIX6 [2], 10.3 upbm affinity estimate (log intensity, higher = more binding, comparable within an allelic series); in the experiment with SIX6 [3] it was 11.3 upbm affinity estimate (log intensity, higher = more binding, comparable within an allelic series); with SIX6 [4], 9.52 upbm affinity estimate (log intensity, higher = more binding, comparable within an allelic series); in the experiment with SIX6 [5] it was 10.6 upbm affinity estimate (log intensity, higher = more binding, comparable within an allelic series); with SIX6 [6] it was 11 upbm affinity estimate (log intensity, higher = more binding, comparable within an allelic series). Further, the binding signal with SIX6 [7] is 10.4 upbm affinity estimate (log intensity, higher = more binding, comparable within an allelic series); with SIX6 [8], 11.3 upbm affinity estimate (log intensity, higher = more binding, comparable within an allelic series); with SIX6 [9], 11.4 upbm affinity estimate (log intensity, higher = more binding, comparable within an allelic series); with SIX6 [10], 11.3 upbm affinity estimate (log intensity, higher = more binding, comparable within an allelic series); in the experiment with SIX6 [11], 11 upbm affinity estimate (log intensity, higher = more binding, comparable within an allelic series); with SIX6 [12], 11 upbm affinity estimate (log intensity, higher = more binding, comparable within an allelic series). Moreover, in the experiment with SIX6 [13], the binding signal was 11 upbm affinity estimate (log intensity, higher = more binding, comparable within an allelic series).
Take TAGTATCA: the binding signal with SIX6 [1] was 11.3 upbm affinity estimate (log intensity, higher = more binding, comparable within an allelic series); with SIX6 [2] it was 10.6 upbm affinity estimate (log intensity, higher = more binding, comparable within an allelic series); with SIX6 [3] it was 11.1 upbm affinity estimate (log intensity, higher = more binding, comparable within an allelic series); with SIX6 [4], 10 upbm affinity estimate (log intensity, higher = more binding, comparable within an allelic series); in the experiment with SIX6 [5], 10.8 upbm affinity estimate (log intensity, higher = more binding, comparable within an allelic series); with SIX6 [6], 11 upbm affinity estimate (log intensity, higher = more binding, comparable within an allelic series). The binding signal is 10.4 upbm affinity estimate (log intensity, higher = more binding, comparable within an allelic series) with SIX6 [7]; 11.3 upbm affinity estimate (log intensity, higher = more binding, comparable within an allelic series) with SIX6 [8]; 11.3 upbm affinity estimate (log intensity, higher = more binding, comparable within an allelic series) with SIX6 [9]; 11.2 upbm affinity estimate (log intensity, higher = more binding, comparable within an allelic series) with SIX6 [10]; 11.1 upbm affinity estimate (log intensity, higher = more binding, comparable within an allelic series) with SIX6 [11]; 11 upbm affinity estimate (log intensity, higher = more binding, comparable within an allelic series) in the experiment with SIX6 [12]. For the same sequence, the binding signal with SIX6 [13] was 11 upbm affinity estimate (log intensity, higher = more binding, comparable within an allelic series).
Consider CATGATAC, for which the binding signal was 11.2 upbm affinity estimate (log intensity, higher = more binding, comparable within an allelic series) with SIX6 [1]; 10.3 upbm affinity estimate (log intensity, higher = more binding, comparable within an allelic series) with SIX6 [2]; 11.2 upbm affinity estimate (log intensity, higher = more binding, comparable within an allelic series) in the experiment with SIX6 [3]; 9.82 upbm affinity estimate (log intensity, higher = more binding, comparable within an allelic series) in the experiment with SIX6 [4]; 10.7 upbm affinity estimate (log intensity, higher = more binding, comparable within an allelic series) in the experiment with SIX6 [5]; 10.9 upbm affinity estimate (log intensity, higher = more binding, comparable within an allelic series) with SIX6 [6]. In addition, the binding signal with SIX6 [7] was 10.4 upbm affinity estimate (log intensity, higher = more binding, comparable within an allelic series); in the experiment with SIX6 [8] it was 11.3 upbm affinity estimate (log intensity, higher = more binding, comparable within an allelic series); with SIX6 [9], 11.2 upbm affinity estimate (log intensity, higher = more binding, comparable within an allelic series); in the experiment with SIX6 [10], 11.1 upbm affinity estimate (log intensity, higher = more binding, comparable within an allelic series); in the experiment with SIX6 [11], 11 upbm affinity estimate (log intensity, higher = more binding, comparable within an allelic series); in the experiment with SIX6 [12], 11 upbm affinity estimate (log intensity, higher = more binding, comparable within an allelic series). Besides, the binding signal with SIX6 [13] is 10.9 upbm affinity estimate (log intensity, higher = more binding, comparable within an allelic series).
For the sequence CGCGCCGC, the binding signal with SIX6 [1] is 9.05 upbm affinity estimate (log intensity, higher = more binding, comparable within an allelic series); in the experiment with SIX6 [2], 9.06 upbm affinity estimate (log intensity, higher = more binding, comparable within an allelic series); in the experiment with SIX6 [3], 9.06 upbm affinity estimate (log intensity, higher = more binding, comparable within an allelic series); with SIX6 [4] it was 9.04 upbm affinity estimate (log intensity, higher = more binding, comparable within an allelic series); with SIX6 [5] it was 9.05 upbm affinity estimate (log intensity, higher = more binding, comparable within an allelic series); with SIX6 [6] it was 9.02 upbm affinity estimate (log intensity, higher = more binding, comparable within an allelic series). The binding signal was 9.02 upbm affinity estimate (log intensity, higher = more binding, comparable within an allelic series) in the experiment with SIX6 [7]; 9.01 upbm affinity estimate (log intensity, higher = more binding, comparable within an allelic series) with SIX6 [8]; 9.07 upbm affinity estimate (log intensity, higher = more binding, comparable within an allelic series) with SIX6 [9]; 9.12 upbm affinity estimate (log intensity, higher = more binding, comparable within an allelic series) in the experiment with SIX6 [10]; 9.02 upbm affinity estimate (log intensity, higher = more binding, comparable within an allelic series) with SIX6 [11]; 9.09 upbm affinity estimate (log intensity, higher = more binding, comparable within an allelic series) with SIX6 [12]. The binding signal with SIX6 [13] is 9.04 upbm affinity estimate (log intensity, higher = more binding, comparable within an allelic series).
For ATCGTGTC, the binding signal was 10.1 upbm affinity estimate (log intensity, higher = more binding, comparable within an allelic series) with SIX6 [1]; 9.87 upbm affinity estimate (log intensity, higher = more binding, comparable within an allelic series) with SIX6 [2]; 10.2 upbm affinity estimate (log intensity, higher = more binding, comparable within an allelic series) with SIX6 [3]; 9.63 upbm affinity estimate (log intensity, higher = more binding, comparable within an allelic series) with SIX6 [4]; 9.93 upbm affinity estimate (log intensity, higher = more binding, comparable within an allelic series) with SIX6 [5]; 9.97 upbm affinity estimate (log intensity, higher = more binding, comparable within an allelic series) with SIX6 [7]. The binding signal in the experiment with SIX6 [8] is 10.3 upbm affinity estimate (log intensity, higher = more binding, comparable within an allelic series); with SIX6 [10], 10.3 upbm affinity estimate (log intensity, higher = more binding, comparable within an allelic series); with SIX6 [12] it was 10.3 upbm affinity estimate (log intensity, higher = more binding, comparable within an allelic series).

(Values after PMC11006913.)
